Of roughly 7,900 targets only a part is listed; those with a hit were picked by preference. About 0.6% of all pairs of compound and target were hits.
Assays:
Experiment in all cases: log2 fold change, soluble protein after heating vs DMSO (PISA); higher = thermal stabilisation; K562 cells, 10 uM, 30 min; active = over 0.2 and 3.5 SD of the protein, either way, in both replicates (recomputed)
[1] = compound: C1=CC=C(C=C1)[C@H](COC2=CC3=C(C=C2)NC(=O)N3)NC(=O)C4=CC=CN(C4=O)CC5=CC(=C(C=C5)F)F
Procedure, shortened: (§1)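 Soluble protein was quantified by TMTpro 16plex LC-MS/MS after channel sums were equalised. It was obtained as the supernatant after 21,000xg for 90 min from pooled aliquots of K562 cells (2×10^6 cells/mL, 10 μM compound, 30 min) heated for 3 min across 48°C-58°C and extracted in PBS with 0.5% NP-40 at 4°C. Thermal stability values are relative to control samples and come from duplicates. They are given as log2 fold changes.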

[2] = compound: CC1=C(SC2=C1C(=N[C@H](C3=NN=C(N32)C)CC(=O)N)C4=CC=C(C=C4)Cl)C
Procedure, shortened: as §1

[3] = compound: CC1=C2C(=CC=C1)N=C(N(C2=O)C3=CC=CC=C3C)CN4C=NC5=C(N=CN=C54)N
Procedure, shortened: as §1

[4] = compound: Cc1sc2c(c1C)C(c1ccc(Cl)cc1)=N[C@@H](CC(=O)OC(C)(C)C)c1nnc(C)n1-2
Procedure, shortened: as §1

[5] = compound: c1ccc([C@@H]2C[C@H]2NC2CCNCC2)cc1
Procedure, shortened: as §1

Measured: log2 fold change

ARMC10 (UniProt Q8N2F6)
Sequence of UniProt Q8N2F6 (Q8N2F6 whole entry, looked up): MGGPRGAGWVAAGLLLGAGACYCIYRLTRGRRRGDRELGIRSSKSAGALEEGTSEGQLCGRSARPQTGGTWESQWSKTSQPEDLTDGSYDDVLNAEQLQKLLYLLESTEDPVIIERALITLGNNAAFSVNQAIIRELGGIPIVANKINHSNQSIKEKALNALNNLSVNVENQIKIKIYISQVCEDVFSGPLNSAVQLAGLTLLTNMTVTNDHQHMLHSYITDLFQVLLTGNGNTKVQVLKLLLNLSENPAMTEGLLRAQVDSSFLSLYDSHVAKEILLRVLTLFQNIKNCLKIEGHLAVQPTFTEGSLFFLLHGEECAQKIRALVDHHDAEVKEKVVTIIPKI
inactive: [1] 0.035 | [2] -0.017 | [3] -0.006 | [4] 0.012 | [5] -0.009

ATAD1 (UniProt Q8NBU5)
Sequence of UniProt Q8NBU5 (Q8NBU5 whole entry, looked up): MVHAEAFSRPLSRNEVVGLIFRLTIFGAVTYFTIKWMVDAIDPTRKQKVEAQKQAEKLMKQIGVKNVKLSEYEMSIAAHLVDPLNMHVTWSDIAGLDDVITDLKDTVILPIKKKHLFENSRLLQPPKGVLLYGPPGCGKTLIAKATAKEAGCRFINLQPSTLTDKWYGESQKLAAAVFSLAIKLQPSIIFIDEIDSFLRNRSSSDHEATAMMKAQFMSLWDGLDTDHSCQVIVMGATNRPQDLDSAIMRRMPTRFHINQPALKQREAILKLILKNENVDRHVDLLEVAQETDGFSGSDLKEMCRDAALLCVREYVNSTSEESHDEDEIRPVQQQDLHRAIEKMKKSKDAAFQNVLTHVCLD
inactive: [1] 0.016 | [2] 0.055 | [3] 0.063 | [4] -0.027 | [5] -0.02

ARFRP1 (UniProt Q13795)
Sequence of UniProt Q13795 (Q13795 whole entry, looked up): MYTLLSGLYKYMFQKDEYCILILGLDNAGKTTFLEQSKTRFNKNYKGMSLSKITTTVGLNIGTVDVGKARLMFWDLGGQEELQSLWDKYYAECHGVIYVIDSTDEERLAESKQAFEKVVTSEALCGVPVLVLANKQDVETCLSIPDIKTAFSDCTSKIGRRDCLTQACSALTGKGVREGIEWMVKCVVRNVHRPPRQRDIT
inactive: [1] 0 | [2] -0.066 | [3] -0.03 | [4] -0.021 | [5] 0.029

BRK1 isoform 2 (UniProt Q8WUW1)
Sequence of UniProt Q8WUW1 (Q8WUW1 whole entry, looked up): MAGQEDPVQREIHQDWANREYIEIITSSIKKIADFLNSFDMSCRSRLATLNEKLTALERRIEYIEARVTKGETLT
inactive: [1] 0.018 | [2] -0.018 | [3] 0.025 | [4] -0.055 | [5] -0.013

AASDH (UniProt Q4L235)
inactive: [1] 0.047 | [2] 0.054 | [3] -0.25 | [4] -0.05 | [5] 0.037

ATP9B (UniProt O43861)
Sequence of UniProt O43861 (O43861 whole entry, looked up): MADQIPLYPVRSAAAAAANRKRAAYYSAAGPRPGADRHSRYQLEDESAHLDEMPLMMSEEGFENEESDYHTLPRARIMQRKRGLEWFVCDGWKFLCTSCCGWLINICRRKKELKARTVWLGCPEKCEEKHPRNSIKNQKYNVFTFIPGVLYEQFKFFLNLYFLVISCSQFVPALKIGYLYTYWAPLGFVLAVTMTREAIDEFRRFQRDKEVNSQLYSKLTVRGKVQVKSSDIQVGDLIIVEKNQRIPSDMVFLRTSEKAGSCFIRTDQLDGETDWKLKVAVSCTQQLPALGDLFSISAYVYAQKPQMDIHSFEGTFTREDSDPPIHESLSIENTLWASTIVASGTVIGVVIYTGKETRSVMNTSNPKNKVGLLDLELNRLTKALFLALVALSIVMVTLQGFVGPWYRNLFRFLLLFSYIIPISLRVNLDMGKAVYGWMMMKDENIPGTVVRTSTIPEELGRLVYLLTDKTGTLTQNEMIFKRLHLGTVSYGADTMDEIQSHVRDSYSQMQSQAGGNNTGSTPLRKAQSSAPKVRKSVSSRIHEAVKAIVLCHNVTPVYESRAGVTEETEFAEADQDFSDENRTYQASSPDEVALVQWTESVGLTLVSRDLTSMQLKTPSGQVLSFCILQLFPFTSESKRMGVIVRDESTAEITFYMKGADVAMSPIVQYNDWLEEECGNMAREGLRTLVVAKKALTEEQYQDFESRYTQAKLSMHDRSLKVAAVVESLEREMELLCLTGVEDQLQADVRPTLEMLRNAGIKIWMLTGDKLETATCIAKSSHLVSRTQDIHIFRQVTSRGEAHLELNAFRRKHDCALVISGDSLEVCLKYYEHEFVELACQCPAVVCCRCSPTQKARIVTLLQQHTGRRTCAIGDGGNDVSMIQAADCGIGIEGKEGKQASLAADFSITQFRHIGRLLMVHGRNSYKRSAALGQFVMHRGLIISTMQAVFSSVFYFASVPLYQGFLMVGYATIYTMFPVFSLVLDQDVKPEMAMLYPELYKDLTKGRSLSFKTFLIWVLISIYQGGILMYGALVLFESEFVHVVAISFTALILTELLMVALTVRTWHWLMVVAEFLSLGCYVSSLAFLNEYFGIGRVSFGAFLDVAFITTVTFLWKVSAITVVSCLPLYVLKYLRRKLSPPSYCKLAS
inactive: [1] -0.092 | [2] -0.001 | [3] 0.055 | [4] -0.048 | [5] 0.071

AGO1 (UniProt Q9UL18)
inactive: [1] -0.05 | [2] -0.066 | [3] -0.114 | [4] -0.016 | [5] 0.05

APPL1 (UniProt Q9UKG1)
Sequence of UniProt Q9UKG1 (Q9UKG1 whole entry, looked up): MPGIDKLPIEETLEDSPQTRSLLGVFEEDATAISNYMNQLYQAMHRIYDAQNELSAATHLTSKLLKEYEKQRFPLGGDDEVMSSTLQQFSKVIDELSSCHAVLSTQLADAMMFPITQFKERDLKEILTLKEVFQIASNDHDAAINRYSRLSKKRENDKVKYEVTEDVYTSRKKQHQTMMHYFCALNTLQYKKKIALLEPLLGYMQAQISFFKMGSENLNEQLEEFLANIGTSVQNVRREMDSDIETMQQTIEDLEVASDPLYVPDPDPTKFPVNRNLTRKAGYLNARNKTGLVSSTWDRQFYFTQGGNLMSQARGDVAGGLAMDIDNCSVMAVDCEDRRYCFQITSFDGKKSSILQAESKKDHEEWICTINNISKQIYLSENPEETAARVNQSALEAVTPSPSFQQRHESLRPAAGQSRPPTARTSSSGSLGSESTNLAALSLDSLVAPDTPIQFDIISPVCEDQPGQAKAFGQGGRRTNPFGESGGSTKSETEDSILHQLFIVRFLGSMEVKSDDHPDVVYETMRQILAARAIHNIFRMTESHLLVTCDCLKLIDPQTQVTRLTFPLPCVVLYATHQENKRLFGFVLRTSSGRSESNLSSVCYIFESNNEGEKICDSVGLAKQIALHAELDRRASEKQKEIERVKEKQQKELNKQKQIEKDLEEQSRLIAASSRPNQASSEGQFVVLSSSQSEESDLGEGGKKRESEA
inactive: [1] -0.027 | [2] 0.122 | [3] 0.086 | [4] -0.025 | [5] -0.049

B4GALT1 (UniProt P15291)
Sequence of UniProt P15291 (P15291 whole entry, looked up): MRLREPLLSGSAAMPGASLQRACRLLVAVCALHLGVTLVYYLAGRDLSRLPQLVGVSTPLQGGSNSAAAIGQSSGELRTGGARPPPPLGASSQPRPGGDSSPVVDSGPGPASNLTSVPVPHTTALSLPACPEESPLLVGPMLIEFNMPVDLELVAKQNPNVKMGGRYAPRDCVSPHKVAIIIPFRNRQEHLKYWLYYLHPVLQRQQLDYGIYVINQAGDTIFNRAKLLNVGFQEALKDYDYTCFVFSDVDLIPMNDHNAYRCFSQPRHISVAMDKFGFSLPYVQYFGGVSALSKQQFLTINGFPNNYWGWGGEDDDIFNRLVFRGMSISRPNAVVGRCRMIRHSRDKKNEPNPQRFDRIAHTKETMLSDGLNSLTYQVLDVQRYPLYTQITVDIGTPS
inactive: [1] 0.034 | [2] 0.057 | [3] -0.065 | [4] -0.022 | [5] -0.042

AP2B1 isoform 2 (UniProt P63010)
inactive: [1] 0.023 | [2] -0.017 | [3] -0.016 | [4] 0.03 | [5] -0.002

ATAD3B (UniProt Q5T9A4)
Sequence of UniProt Q5T9A4 (Q5T9A4 whole entry, looked up): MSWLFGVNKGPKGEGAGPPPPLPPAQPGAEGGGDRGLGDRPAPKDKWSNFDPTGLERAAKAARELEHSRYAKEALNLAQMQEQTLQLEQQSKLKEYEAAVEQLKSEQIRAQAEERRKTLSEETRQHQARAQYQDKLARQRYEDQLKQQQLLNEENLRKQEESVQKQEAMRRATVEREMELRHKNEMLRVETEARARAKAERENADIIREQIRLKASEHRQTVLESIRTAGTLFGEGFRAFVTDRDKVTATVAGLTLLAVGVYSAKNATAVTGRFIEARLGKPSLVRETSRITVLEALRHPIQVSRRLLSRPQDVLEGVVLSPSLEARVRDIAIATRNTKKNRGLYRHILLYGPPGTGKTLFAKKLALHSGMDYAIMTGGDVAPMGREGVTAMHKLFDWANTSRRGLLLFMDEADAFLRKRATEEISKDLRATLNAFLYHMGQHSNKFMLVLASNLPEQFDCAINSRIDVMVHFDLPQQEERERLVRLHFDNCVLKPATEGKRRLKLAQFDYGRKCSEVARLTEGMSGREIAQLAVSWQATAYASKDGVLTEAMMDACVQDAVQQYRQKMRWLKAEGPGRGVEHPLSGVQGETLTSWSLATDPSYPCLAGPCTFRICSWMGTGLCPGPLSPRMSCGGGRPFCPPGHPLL
inactive: [1] -0.02 | [2] -0.023 | [3] -0.055 | [4] 0.123 | [5] 0.025

ALKBH5 (UniProt Q6P6C2)
Sequence of UniProt Q6P6C2 (Q6P6C2 whole entry, looked up): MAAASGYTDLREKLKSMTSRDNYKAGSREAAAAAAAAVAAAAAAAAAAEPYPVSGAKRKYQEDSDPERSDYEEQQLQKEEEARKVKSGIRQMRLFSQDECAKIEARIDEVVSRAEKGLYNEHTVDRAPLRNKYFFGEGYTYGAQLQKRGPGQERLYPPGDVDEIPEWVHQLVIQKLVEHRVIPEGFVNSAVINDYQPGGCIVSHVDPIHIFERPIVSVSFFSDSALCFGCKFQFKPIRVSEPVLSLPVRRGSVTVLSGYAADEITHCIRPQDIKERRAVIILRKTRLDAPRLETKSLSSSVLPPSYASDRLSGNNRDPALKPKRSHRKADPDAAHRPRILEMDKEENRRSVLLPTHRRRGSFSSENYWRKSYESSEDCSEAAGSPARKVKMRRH
inactive: [1] 0.065 | [2] -0.002 | [3] 0.085 | [4] -0.024 | [5] 0.028

Reference: the supplement of paper PMC10849652
